In the supplement of paper PMC6555819 one finds PBM binding z-score data, which are given here for 39 sequences.

For the first assay, the system named is LXRb homodimer (NR concentration 270 nM). Kind of assay: PBM binding z-score (relative to random genomic background probes); higher = stronger binding; sequences stand for … in GC…GCGATTGACAGCGTAGAATGAAGG
The procedure, abridged:
(§1)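 Ligand-free nuclear receptor dimers were bound for 1 h to custom Agilent 4×180K protein-binding microarrays. Detection used antibodies against each partner (one per run). Binding z-scores rest on regression-normalized fluorescence, with random background probes as the reference.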
Take TCGAGTAGGTTACCAATGGGGCAGTCAGCTTTCT: the PBM binding z-score was -0.413.

Regarding GGAACGAGGGAAAAGTTGATAGCATCTGTCGACG, the PBM binding z-score was -0.568.

The sequence ATATGTAGGTTATCGGGTCATTCCGTTTGCGCAT came in with a PBM binding z-score of 0.638.

As to AGAATGAGGTTCCCAAAGATCAGGGAAACGCTTG, the PBM binding z-score was -0.694.

The sequence CCTACTGGGCCAAGGTCATTGATCAGTCAAAGCA came in with a PBM binding z-score of -0.497.

Regarding ATCTCTAGGTAAAAAGTTCAGTGAAAGAGAGGAC, the PBM binding z-score came out at 0.888.

The sequence CCTTACGGGTCACTCCAGATTATAGCATCGGAGT came in with a PBM binding z-score of 0.399.

Consider AGTCAAAGTTCATCTAGGCAACGTAAGATATGCT, for which the PBM binding z-score is 1.77.

TAGCCTAGGTCAGTCAGGGGCCAGTATAGAAAGC: the PBM binding z-score was -0.405.

In turn, CCGACTGGGGCAGAAAGGTTACCACACCATCCGG had a PBM binding z-score of -1.17.

In the case of ATATGTAGGTTACATCTGGGTCATTCAGGCTATG, the PBM binding z-score worked out at 0.621.

As to TCAGACAGATGAAGGTAACTCAGGTACGCAGTCG, the PBM binding z-score was -0.545.

In turn, CTCGAAAGGTCGGTTAAGGTGAGTATACGGATAA had a PBM binding z-score of 0.111.

The sequence TCGAGTAGGTTAGGGGCATTCTGAATGGCGTCGA gave a PBM binding z-score of -0.421.

The sequence GATACAGGGTCAAGGCCGGAGTACGCGTATTGAT came in with a PBM binding z-score of -0.495.

For GCTGCTAGGTCAACTGATGGTCAGTTAAAGCTCG, the PBM binding z-score is 0.46.

In turn, ACTAGCAGGCCAAGTTTGGGCCACTCAAACAAAG returned a PBM binding z-score of -1.23.

The next assay deals with PPARa:RXRa (NR concentration 270 nM, RXRa partner concentration 90 nM). Described as above. The procedure, abridged:
as §1
For the sequence AGTCAAAGTTCATCCAGGTAACGTAAGATATGCT, the PBM binding z-score was 4.82.

CTCGAAAGGTCGGTTGAGGTGAGTAGACGGATAA displayed a PBM binding z-score of 2.76.

With CCTTACGGGTCACGAGGTTATAGGACGACGAGCG, the PBM binding z-score came out at 5.93.

On to ATCGAAAGGTCGACGAGGTGACTATACACCGTTT, for which the PBM binding z-score amounted to 4.53.

For AGAATGAGGTTACGAAAGATCAGGGAAACGCTTG, the PBM binding z-score amounted to 3.68.

As to TCTGCTAGGTTAACGATGGTCAGCTAATCTGCTA, the PBM binding z-score was 0.393.

The sequence ATCGAAAGGTCGACGAGGTGAGTATTCACCGTTT registered a PBM binding z-score of 4.26.

Regarding ATATGTAGGTAAGCTGGGGTCATTCAGACTAGGC, the PBM binding z-score is 4.98.

For the sequence CATACAGGGTCAGCTAGCCCAGAGTAGGGACGGC, the PBM binding z-score was determined as 4.36.

Take ATCGAAAGATCGAGGTGAGTATAGAGAAAGGGAA: the PBM binding z-score turned out to be 0.469.

As to TCTATTAGTTAAAGGGCAACCGACGAGTCCGTTT, the PBM binding z-score was 1.87.

In the case of CCTATTATTTGACCATAAGGGCAACCGAAGCTCG, the PBM binding z-score was found to be 0.882.

Consider AATACACGGTCATCGTAGGCCAGAGTACGCACAG, for which the PBM binding z-score was determined as 0.606.

In turn, CGTCCAAGGGCAAAGGTCAGTGAAGAGATGACGG returned a PBM binding z-score of 5.39.

CCTTACGGGTCACAAGGTTATAGCACGACGAGCG gave a PBM binding z-score of 5.46.

GCGACTGGGGCATCAGCAGGTTCCCATAACTTAA showed a PBM binding z-score of 0.27.

The sequence AGAACGAGGGCACGCTGAGTTTATAGCAGAGTAG came in with a PBM binding z-score of 2.21.

Sequence GATACAGGGTCAAGGCCAGATTACGCGTATTGAT yielded a PBM binding z-score of 5.77.

Turning to ATACCAAGGTGAACGTGAGGTCGTTGATACTAAC, the PBM binding z-score is 2.87.

CCTGCTAGGTCTTGGTCAGCTAATCTACAGTATG registered a PBM binding z-score of -0.469.

Sequence GCTTGTAGATCAAGGTTACGAAAGACTAAGCTAA showed a PBM binding z-score of 1.97.

For the sequence CCTGCTAGGTCATGGTCAGCTACTCTACAGTATG, the PBM binding z-score stood at 3.16.

In turn, TCGAGTAGGTTACCAATGGGGCAGTCAGCTTTCT yielded a PBM binding z-score of 1.05.

Sequence GGAACGAGGGAAAAGTTGATAGCATCTGTCGACG displayed a PBM binding z-score of 1.15.

The sequence ATATGTAGGTTATCGGGTCATTCCGTTTGCGCAT came in with a PBM binding z-score of 4.81.

For AGAATGAGGTTCCCAAAGATCAGGGAAACGCTTG, the PBM binding z-score was 0.11.

Sequence CCTACTGGGCCAAGGTCATTGATCAGTCAAAGCA gave a PBM binding z-score of 4.1.

Take ATCTCTAGGTAAAAAGTTCAGTGAAAGAGAGGAC: the PBM binding z-score was found to be 1.98.

The sequence CCTTACGGGTCACTCCAGATTATAGCATCGGAGT had a PBM binding z-score of 4.41.

For AGTCAAAGTTCATCTAGGCAACGTAAGATATGCT, the PBM binding z-score was found to be 4.92.

Sequence TAGCCTAGGTCAGTCAGGGGCCAGTATAGAAAGC gave a PBM binding z-score of 1.46.

Sequence CCGACTGGGGCAGAAAGGTTACCACACCATCCGG had a PBM binding z-score of 2.21.

In the case of ATATGTAGGTTACATCTGGGTCATTCAGGCTATG, the PBM binding z-score is 4.01.

Sequence TCAGACAGATGAAGGTAACTCAGGTACGCAGTCG registered a PBM binding z-score of 0.832.

Sequence CTCGAAAGGTCGGTTAAGGTGAGTATACGGATAA gave a PBM binding z-score of 3.04.

TCGAGTAGGTTAGGGGCATTCTGAATGGCGTCGA came in with a PBM binding z-score of 1.08.

Consider GATACAGGGTCAAGGCCGGAGTACGCGTATTGAT, for which the PBM binding z-score was found to be 5.66.

Consider GCTGCTAGGTCAACTGATGGTCAGTTAAAGCTCG, for which the PBM binding z-score came to 3.74.

ACTAGCAGGCCAAGTTTGGGCCACTCAAACAAAG returned a PBM binding z-score of -0.243.

Another assay deals with PPARg:RXRa (NR concentration 180 nM, RXRa partner concentration 90 nM). The assay is described as above. The procedure, abridged:
as §1
In the case of AGTCAAAGTTCATCCAGGTAACGTAAGATATGCT, the PBM binding z-score was 6.19.

Turning to CTCGAAAGGTCGGTTGAGGTGAGTAGACGGATAA, the PBM binding z-score worked out at 0.386.

In turn, CCTTACGGGTCACGAGGTTATAGGACGACGAGCG showed a PBM binding z-score of 7.51.

ATCGAAAGGTCGACGAGGTGACTATACACCGTTT had a PBM binding z-score of 3.26.

Sequence AGAATGAGGTTACGAAAGATCAGGGAAACGCTTG had a PBM binding z-score of 2.95.

Turning to TCTGCTAGGTTAACGATGGTCAGCTAATCTGCTA, the PBM binding z-score was -0.117.

Sequence ATCGAAAGGTCGACGAGGTGAGTATTCACCGTTT came in with a PBM binding z-score of 2.45.

On to ATATGTAGGTAAGCTGGGGTCATTCAGACTAGGC, for which the PBM binding z-score is 4.31.

As for CATACAGGGTCAGCTAGCCCAGAGTAGGGACGGC, the PBM binding z-score worked out at 3.35.

In turn, ATCGAAAGATCGAGGTGAGTATAGAGAAAGGGAA had a PBM binding z-score of 0.553.

TCTATTAGTTAAAGGGCAACCGACGAGTCCGTTT gave a PBM binding z-score of 1.12.

As for CCTATTATTTGACCATAAGGGCAACCGAAGCTCG, the PBM binding z-score is 0.551.

AATACACGGTCATCGTAGGCCAGAGTACGCACAG returned a PBM binding z-score of 1.15.

Sequence CGTCCAAGGGCAAAGGTCAGTGAAGAGATGACGG registered a PBM binding z-score of 8.11.

Take CCTTACGGGTCACAAGGTTATAGCACGACGAGCG: the PBM binding z-score worked out at 5.45.

Consider GCGACTGGGGCATCAGCAGGTTCCCATAACTTAA, for which the PBM binding z-score came out at 0.29.

In turn, AGAACGAGGGCACGCTGAGTTTATAGCAGAGTAG had a PBM binding z-score of 2.19.

Sequence GATACAGGGTCAAGGCCAGATTACGCGTATTGAT returned a PBM binding z-score of 5.99.

In turn, ATACCAAGGTGAACGTGAGGTCGTTGATACTAAC gave a PBM binding z-score of 2.13.

For CCTGCTAGGTCTTGGTCAGCTAATCTACAGTATG, the PBM binding z-score is -0.371.

Sequence GCTTGTAGATCAAGGTTACGAAAGACTAAGCTAA returned a PBM binding z-score of 0.804.

Regarding CCTGCTAGGTCATGGTCAGCTACTCTACAGTATG, the PBM binding z-score is 2.56.

TCGAGTAGGTTACCAATGGGGCAGTCAGCTTTCT yielded a PBM binding z-score of 0.211.

In the case of GGAACGAGGGAAAAGTTGATAGCATCTGTCGACG, the PBM binding z-score amounted to 2.04.

On to ATATGTAGGTTATCGGGTCATTCCGTTTGCGCAT, for which the PBM binding z-score is 6.78.

As for AGAATGAGGTTCCCAAAGATCAGGGAAACGCTTG, the PBM binding z-score came to 0.423.

CCTACTGGGCCAAGGTCATTGATCAGTCAAAGCA had a PBM binding z-score of 4.15.

In turn, ATCTCTAGGTAAAAAGTTCAGTGAAAGAGAGGAC registered a PBM binding z-score of 2.7.

CCTTACGGGTCACTCCAGATTATAGCATCGGAGT displayed a PBM binding z-score of 3.39.

On to AGTCAAAGTTCATCTAGGCAACGTAAGATATGCT, for which the PBM binding z-score was 6.47.

In the case of TAGCCTAGGTCAGTCAGGGGCCAGTATAGAAAGC, the PBM binding z-score came out at 0.583.

The sequence CCGACTGGGGCAGAAAGGTTACCACACCATCCGG gave a PBM binding z-score of 1.74.

The sequence ATATGTAGGTTACATCTGGGTCATTCAGGCTATG registered a PBM binding z-score of 5.41.

TCAGACAGATGAAGGTAACTCAGGTACGCAGTCG gave a PBM binding z-score of 0.832.

Consider CTCGAAAGGTCGGTTAAGGTGAGTATACGGATAA, for which the PBM binding z-score was determined as 0.591.

The sequence TCGAGTAGGTTAGGGGCATTCTGAATGGCGTCGA yielded a PBM binding z-score of 0.543.

Consider GATACAGGGTCAAGGCCGGAGTACGCGTATTGAT, for which the PBM binding z-score was 5.78.

For the sequence GCTGCTAGGTCAACTGATGGTCAGTTAAAGCTCG, the PBM binding z-score was 2.8.

Sequence ACTAGCAGGCCAAGTTTGGGCCACTCAAACAAAG displayed a PBM binding z-score of -0.254.
